Most compounds without a hit are left out; they make up all but 1.6% or so of the library.
BH1578 lux ind: inducers of Vibrio cholerae quorum light production without autoinducers, primary screen, BH1578 luxS cqsA deficient, single point | actives 0.16% (n = 350,000) | activation, % at 18.7 µM | V. cholerae BH1578 lux reporter, luminescence, 6 h; in the data active means activation mostly above about 9.7%, no sharp cut-off
PfHsp40 rescue: rescue of yeast from PfHsp40 toxicity, primary screen, S. cerevisiae, ATP luminescence | S. cerevisiae expressing PfHsp40, growth rescue | growth rescue, % at 12.5 µM | actives 0.68% (n = 340,000) | AID 504582, 2011; in the data active means growth rescue above about 28%, passing the limit was not always enough;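 further: yeast W303a lacking pdr1 and pdr3 grown in galactose medium; growth measured after three days at 30 °C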
3CLpro inhibitor: SARS-CoV 3CLpro protease inhibitors, primary screen, biochemical, quenched FRET. inhibition, % at 6 µM. recombinant SARS-CoV 3CLpro, quenched FRET peptide cleavage. actives 0.14% (n = 290,000). Replicase polyprotein 1ab (Severe acute respiratory syndrome coronavirus), P0C6X7; in the data active means inhibition above about 12%
PriA SSB inh: inhibitors of Klebsiella pneumoniae PriA binding to SSB C-terminal tail, primary screen, biochemical, AlphaScreen | inhibition, % at 33 µM | AID 1272365, 2023 | AlphaScreen SSBct-PriA binding, biotinylated peptide | actives 0.6% (n = 430,000); in the data active means inhibition mostly above about 37%, no sharp cut-off; inactive means mostly below about 20%
PrP 5UTR inh: inhibition of PrP 5' UTR reporter expression; cell-based PrP 5' UTR mRNA reporter, plate reader; AID 488862, 2010; inhibition, % (concentration not given with the values); actives 0.35% (n = 340,000); in the data active means inhibition above about 52%
PrPC surface inh: inhibitors of human cell surface prion protein PrPC, primary screen, cell-based, TR-FRET; actives 0.43% (n = 370,000); inhibition, % at 13.8 µM; Major prion protein (Homo sapiens), P04156; TR-FRET read-out; in the data active means inhibition above about 24%
A number is an active result; ! = repeats disagree.

C[C@@]12C(=O)N(c3cccc(Cl)c3)C(=O)N1[C@@H]1c3ccccc3OC[C@@H]1[C@H]2c1ccccc1 was read as BH1578 lux ind inactive, PfHsp40 rescue inactive, PriA SSB inh inactive, PrP 5UTR inh inactive and PrPC surface inh inactive.
Screening CCc1nc(SCc2cccnc2)c2c(=O)n(C)c(=O)n(C)c2n1 returned BH1578 lux ind inactive, PfHsp40 rescue inactive, 3CLpro inhibitor inactive, PriA SSB inh inactive, PrP 5UTR inh inactive and PrPC surface inh inactive.
`CC(=O)c1cccc(Nc2c3c(nc4ccccc24)CCC3)c1` gave BH1578 lux ind inactive, PfHsp40 rescue inactive, 3CLpro inhibitor inactive, PriA SSB inh inactive, PrP 5UTR inh inactive and PrPC surface inh inactive.
`Cc1nn(-c2ccccc2)c2sc(C(=O)NC3CCSC3=O)cc12` (configuration not stated) gave PriA SSB inh inactive.
Screening S=C(Nc1ccccc1)c1ccccn1 returned BH1578 lux ind inactive, PfHsp40 rescue inactive, 3CLpro inhibitor inactive, PriA SSB inh 72.0, PrP 5UTR inh inactive and PrPC surface inh inactive.
Screening COc1ccc(N(CC(=O)Nc2ccccc2OC)C2=NC3CS(=O)(=O)CC3S2)cc1 (configuration not stated) returned PriA SSB inh inactive.
For CCCCCCCCCC(=O)N[C@H](CN1CCOCC1)[C@H](O)c1ccccc1 the results were BH1578 lux ind inactive, PfHsp40 rescue inactive, PriA SSB inh inactive, PrP 5UTR inh inactive and PrPC surface inh inactive.
Screening N#Cc1nc(Cc2ccccc2)oc1N1CCC(Cc2ccccc2)CC1 returned BH1578 lux ind inactive, PfHsp40 rescue inactive, 3CLpro inhibitor inactive, PriA SSB inh 50, PrP 5UTR inh inactive and PrPC surface inh inactive.
`Cc1cc(C)nc(N=C2NC(=O)CC(C(=O)O)N2CCc2c[nH]c3ccccc23)n1` (configuration not stated) gave PriA SSB inh inactive.
CCC(C)Sc1cccc(-c2nc3ccccn3c2NCc2ccccc2)c1 (configuration not stated) was read as BH1578 lux ind inactive, PfHsp40 rescue 219, PriA SSB inh inactive, PrP 5UTR inh inactive and PrPC surface inh inactive.
`CC(=O)Nc1ccc(NS(=O)(=O)c2cc(Cl)ccc2Cl)cc1` gave BH1578 lux ind inactive, PfHsp40 rescue inactive, 3CLpro inhibitor inactive, PriA SSB inh inactive, PrP 5UTR inh inactive and PrPC surface inh inactive.
For Oc1ccccc1-c1cc(-c2ccc3c(c2)OCCO3)n[nH]1 the results were BH1578 lux ind inactive, PfHsp40 rescue 476, 3CLpro inhibitor inactive, PriA SSB inh inactive, PrP 5UTR inh inactive and PrPC surface inh inactive.
Screening CCn1c(=O)c(-c2cc(=O)[nH][nH]2)c(O)c2ccccc21 returned BH1578 lux ind inactive, PfHsp40 rescue 96.6, 3CLpro inhibitor inactive, PriA SSB inh inactive, PrP 5UTR inh inactive and PrPC surface inh inactive.
COc1cc2c(cc1OC)C(c1ccccc1)NCC2 (configuration not stated) was read as BH1578 lux ind inactive, PfHsp40 rescue inactive, 3CLpro inhibitor inactive, PriA SSB inh inactive, PrP 5UTR inh inactive and PrPC surface inh inactive.
For CCOC(=O)c1sc(N)nc1-c1ccccc1 the results were BH1578 lux ind inactive, PfHsp40 rescue 94.4, 3CLpro inhibitor inactive, PriA SSB inh inactive, PrP 5UTR inh inactive and PrPC surface inh inactive.
For CCOC(=O)c1cc(OC(=O)c2ccccc2)n(-c2ccccc2)n1 the results were BH1578 lux ind inactive, PfHsp40 rescue 111.5, 3CLpro inhibitor inactive, PriA SSB inh inactive, PrP 5UTR inh inactive and PrPC surface inh inactive.
Screening CC(=O)Nc1ccc(SCc2cccc(F)c2)nn1 returned PriA SSB inh inactive.
`O=[N+]([O-])c1ccc(N2CCCC2)cc1N1CCN(c2ccccc2)CC1` gave PriA SSB inh 84.
Screening CCN(c1cccc(C)c1)S(=O)(=O)c1ccc2c(c1)CCN2C(C)=O returned BH1578 lux ind inactive, PfHsp40 rescue inactive, 3CLpro inhibitor inactive, PriA SSB inh inactive, PrP 5UTR inh inactive and PrPC surface inh inactive.
For Cn1c(Cn2cnc3ccccc32)nc2ccccc21 the results were BH1578 lux ind inactive, PfHsp40 rescue inactive, 3CLpro inhibitor inactive, PriA SSB inh inactive, PrP 5UTR inh inactive and PrPC surface inh inactive.
Screening CCOC(=O)N1CCN(C(=O)CN2CC(c3nc(-c4ccco4)no3)C2)CC1 returned PriA SSB inh inactive.
O=C(CSc1ccc(-c2ccccn2)nn1)Nc1cccc([N+](=O)[O-])c1 was read as PriA SSB inh 48.
